Max response data for 13 molecules are collected here from PubChem BioAssay (NCATS).

Records with an inconclusive call do not appear. Calls of active or inactive are those of the source. The call rests on the fitted dose curve; in most records, active means well fitted curve in the direction sought with a large enough effect; inconclusive means small, poorly fitted or top-dose-only effect, or another doubt; inactive means no such curve, though single readings can be large or run the other way.
On the % scale 0 is the no-effect control and ±100 the full control effect.

This assay can be described thus: qHTS Assay for Identifying Gametocytocidal Compounds (AID 743244).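 Further: actives lower the fluorescent signal which means gametocytes are killed.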 The note with it: P. falciparum 3D7 stage III-V gametocytes, alamarBlue, 72 h; max response: active compounds read low. The essentials:
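Late gametocytes (III–V), P. falciparum 3D7; 72 h drug, then 24 h alamarBlue; resazurin reduction read by fluorescence.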
For orientation: Quantitative high-throughput screening tests each substance at several concentrations.
For `CCOC(=O)C1=C[C@@]2(CC)CCCN3CCc4c(n1c1ccccc41)[C@H]32`, the max response was -2.64% (inactive).

Turning to `COc1cc2nccc(Oc3ccc(NC(=O)NC4CC4)c(Cl)c3)c2cc1C(N)=O`, the max response was -10.8% (inactive).

`CCCS(=O)(=O)Nc1ccc(F)c(C(=O)c2c[nH]c3ncc(Cl)cc23)c1F`: the max response was 35.4% (inactive).

With `CC(C)c1onc(-c2c(Cl)cccc2Cl)c1COc1ccc(/C=C/c2cccc(C(=O)O)c2)c(Cl)c1`, the max response is 14.5% (inactive).

As for `Cc1ccnc(NS(=O)(=O)c2ccc(NC(=O)Nc3ccc(S(=O)(=O)Nc4nccc(C)n4)cc3)cc2)n1`, the max response is -10.8% (inactive).

On to `CN(C)c1ccc(C2Nc3ccc4ccccc4c3C3=C2C(=O)CC(C)(C)C3)cc1Br` (stereo not drawn), for which the max response is -26.5% (inactive).

`COc1ccc(CCN2CCN(CCCc3ccccc3)CC2)cc1OC`: the max response is -5.52% (inactive).

Regarding `S=C(NCc1ccc2c(c1)OCO2)N1CCN(c2ncnc3c2oc2ccccc23)CC1`, the max response is -9.54% (inactive).

Regarding `CS(=O)(=O)c1ccc(C(=O)Nc2ccc(Cl)c(-c3ccccn3)c2)c(Cl)c1`, the max response was 15% (inactive).

`O=C(Nc1ccc(F)c(C(F)(F)F)c1)Nc1nnc(-c2ccncc2)s1`: the max response was 6.18% (inactive).

Consider `O=C(NOC[C@H](O)CO)c1ccc(F)c(F)c1Nc1ccc(I)cc1F`, for which the max response was 24.9% (inactive).

With `Cc1cc(C=c2sc3nc4ccccc4n3c2=O)c(C)n1-c1ccccc1`, the max response was 11.9% (inactive).

On to `COc1ccc(CC2=NN3C([C@@H](CCc4ccccc4)[C@@H](C)O)=NC(C)C3C(=O)N2)cc1OC` (stereo partly drawn), for which the max response is -6.02% (inactive).
